These results are taken from PubChem BioAssay (EPA / NIEHS).

Activity calls are given as the source filed them. Rule for the calls: active = hit-call score of the fitted dose curve at least 0.9, where 1 is the maximum; inactive = score below 0.9.

The nature of this experiment: ATG_MRE_CIS: Attagene CIS-FACTORIAL HepG2 Assay for human Metal Responsive Element (MRE) (AID 2282954). As to conditions: HepG2 MRE cis-reporter transcription, Attagene multiplex; actives raise or lower the signal. The procedure: ATG_CIS is a cell-based, multiplexed-readout assay that uses HepG2, a human liver cell line, with measurements taken at 24 hours after chemical dosing in a 24-well plate.ATG_MRE_CIS is one of 52 assay component(s) measured or calculated from the ATG_CIS assay. It is designed to make measurements of mRNA induction, a form of inducible reporter, as detected with fluorescence intensity signals by Reverse transcription polymerase chain reaction (RT-PCR) and Capillary electrophoresis technology.Data from the assay component ATG_MRE_CIS was analyzed into 1 assay endpoint. This assay endpoint, ATG_MRE_CIS, was analyzed with bidirectional fitting relative to DMSO as the negative control and baseline of activity. Using a type of inducible reporter, measures of mRNA for gain or loss-of-signal activity can be used to understand the reporter gene at the transcription factor-level as they relate to the gene MTF1. Furthermore, this assay endpoint can be referred to as a primary readout, because this assay has produced multiple assay endpoints where this one serves a reporter gene function. To generalize the intended target to other relatable targets, this assay endpoint is annotated to the dna binding intended target family, where the subfamily is zinc finger.
Human liver HepG2 cells are transiently transfected with multiple reporter transcription units (MRTUs) in 6-well plates using FuGene 6 reagent (Roche; 3 ml FuGene/1 mg DNA). The MRTU constructs are regulated by a cis-regulating element (promoter). […] A major difference between the CIS and TRANS system is that in CIS activities of endogenous TFs are measured, whereas the TRANS assay evaluates changes in activities of exogenous, chimeric NR-Gal4 proteins. […] At the end of 24 hour incubation, total RNA was isolated using TriZol reagent (Invitrogen). The isolated RNA is then reverse-transcribed using oligo(dT) primer and Mo-MLV reverse transcriptase (Invitrogen) with DNAse I (Ambion) treatment for 30 min. The one-tenth of the produced cDNA was amplified by PCR using Taq DNA polymerase (Invitrogen) and two reporter sequence-specific primers. The PCR products were fluorescently labeled by primer extension with 6-arboxyfluorescein (6-FAM) 5'-labeled reporter sequence-specific primer (2 min at 95 C, 20 s at 68 C and 10 min at 72 C) and these products were digested with 5U of HpaI (New England Biolabs) for 2h at 37 C. The fragments were purified using Qiaquick PCR columns (Qiagen), analyzed on an ABI 3130xL genetic analyzer (Applied Biosystems) with peak positions identified by using a set of X-rhodamine (ROX)-labeled MapMarker1000 molecular weight standards (BioVentures). The raw capillary electrophoresis data was processed using Attagraph software (Attagene).
Take `Clc1cccnc1`: the result was inactive.

As for `CC(C)(C)C1CCC(=O)CC1`, the compound was classed as inactive. For the compound `CCc1cccc(C)c1N(C(=O)CS(=O)(=O)O)C(C)COC` (stereo not given), the outcome was inactive. On to `CC(=O)OC1CCCCC1C(C)(C)C` (stereo not given), for which the outcome was inactive. The same measure, in the same setting: in the case of `CC1=CP(=O)(c2ccccc2)CC1` (stereo not given) it was “inactive”; in that of `Oc1ccc(/C=C/c2cc(O)cc(O)c2)cc1`, “inactive”.

For `CCCCCCCCCCCCc1ccc(O)cc1`, the call was inactive. Turning to `CC(CC(C)C)=NO`, the call was inactive. On to `CCCCCCCCCCCC(C)=O`, for which the AC50 was 179 µM (active). For the compound `O=C(Oc1ccccc1)c1ccccc1O`, the call was inactive. On to `Nc1cccc(N)n1`, for which the compound was classed as inactive.

For the compound `CC=C(C)C=CC=C(C)C`, the result was inactive. Still for that read-out and setting: next, `O=C(O)CCCC(=O)O`: “inactive”.

As to `Nc1ncnc2nc[nH]c12`, the outcome was inactive. Same read-out and setting: in the case of `Cc1ccc(C)c(OCCCC(C)(C)C(=O)O)c1` it was “inactive”; in that of `Clc1cc(Cl)c(Cl)c(Cl)c1Cl`, “inactive”. As to `CCCCCCCCCCCCC`, the result was inactive.

In the case of `CCCCOC(=O)CCC(C)=O`, the compound was called inactive. Same read-out and setting: next, `O=C1CCCCCCCCCCC1`: “inactive”. On to `CC(C)(C)NC(=O)[C@H]1CC[C@H]2[C@@H]3CC[C@H]4NC(=O)C=C[C@]4(C)[C@H]3CC[C@]12C`, for which the concentration at half-maximal activity (AC50) is 68.3 µM (active).

In the case of `CC(=O)c1ccc(S(=O)(=O)NC(=O)NC2CCCCC2)cc1`, the outcome was inactive.

For the compound `CCCCC(CC)COC(=O)/C=C/c1ccc(OC)cc1` (stereo not given), the compound was classed as inactive. On to `CCCCCCCCCCCCCCCCCCOS(=O)(=O)O`, for which the concentration at half-maximal activity (AC50) was 23.2 µM (active). `COC(C=C(C)CCC=C(C)C)OC`: the outcome was inactive.

In the case of `CC12CCC(CC1)C(C)(C)O2`, the compound was called inactive. The same measure, in the same setting: next, `CCOC(=O)c1ccccc1C`: “inactive”; `CN(C)Cc1cc(CN(C)C)c(O)c(CN(C)C)c1`: “inactive”; `CC=CC(=O)OCC(C)C`: “inactive”. The same measure, in the same setting: next, `C=Cc1ccc(OC(C)=O)cc1`: “inactive”. As for `C/C=C/C=C/CCCCCCCO`, the concentration at half-maximal activity (AC50) was 121 µM (active). `Nc1ccc(O)c([N+](=O)[O-])c1`: the compound was called inactive.

As to `O=C(O)C(F)(F)C(F)(F)C(F)(F)C(F)(F)C(=O)O`, the result was inactive. On the same count and under the same terms, in the case of `O=C(O)C1CCC(C(=O)O)CC1` (stereo not given) it was “inactive”; in that of `CC1=CCC2CC1C2(C)C` (stereo not given), “inactive”; in that of `O=C1CCCN1C1CCCCC1`, “inactive”. Same read-out and setting: in the case of `C=C[C@@]1(C)CC(=O)[C@]2(O)[C@@]3(C)[C@@H](O)CCC(C)(C)[C@@H]3[C@H](O)[C@H](OC(C)=O)[C@@]2(C)O1` it was “inactive”; in that of `Nc1ccc(C(=O)O)cc1`, “inactive”. Take `CCCCCC[C@@H](O)C/C=C\CCCCCCCC(=O)OCC(O)CO` (stereo not given in full): the AC50 was 144 µM (active). Take `COc1nccnc1CC(C)C`: the result was inactive. With `Cc1c(C(=O)c2c[nH]n(C)c2=O)ccc(S(C)(=O)=O)c1C1=NOCC1`, the call was inactive.
